# Values without a mark were called inactive. Records with an inconclusive call do not appear. The source made the active and inactive calls. Calls follow the shape of the dose curve; as a rule, active = well fitted curve in the direction sought with a large enough effect; inconclusive = small, poorly fitted or top-dose-only effect, or another doubt; inactive = no such curve, though single readings can be large; an effect the other way counts as inactive or inconclusive.
# Biological target: Cytochrome P450 3A4 (Homo sapiens) (UniProt P08684)
# Sequence (P08684 whole entry, looked up): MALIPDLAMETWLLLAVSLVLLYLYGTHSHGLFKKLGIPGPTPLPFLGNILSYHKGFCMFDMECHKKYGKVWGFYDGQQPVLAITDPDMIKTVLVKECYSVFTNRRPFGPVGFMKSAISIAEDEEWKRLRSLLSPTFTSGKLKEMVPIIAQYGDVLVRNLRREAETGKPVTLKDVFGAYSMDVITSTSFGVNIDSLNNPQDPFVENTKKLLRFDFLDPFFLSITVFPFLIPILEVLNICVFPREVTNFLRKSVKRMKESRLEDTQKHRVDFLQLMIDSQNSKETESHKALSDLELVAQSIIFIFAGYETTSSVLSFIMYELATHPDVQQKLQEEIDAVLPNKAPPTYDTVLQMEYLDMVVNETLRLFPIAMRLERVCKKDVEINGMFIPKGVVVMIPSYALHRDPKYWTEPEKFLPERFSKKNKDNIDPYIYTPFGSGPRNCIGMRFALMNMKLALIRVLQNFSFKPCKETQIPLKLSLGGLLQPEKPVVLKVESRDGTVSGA
# Experiment: qHTS Assay for Activators of Cytochrome P450 3A4 (AID 885); also: nearly all actives have a fitted effect of over 65% in size
# Conditions: recombinant CYP3A4, Luciferin-PPXE luminescence, 60 min; series mostly up to 57.1 µM; activity change, positive = activation: at the top concentration
# Procedure, shortened: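 Human CYP3A4 (20 nM) with Luciferin-PPXE at 25 uM (its KM) in 200 mM KPO4; 10 min compound preincubation, then NADPH regeneration and 60 min reaction at RT. Luciferin read by luminescence; normalized to 57 uM ketoconazole full inhibition.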
row,SMILES,"activity change, positive = activation"
1,CCCCCCC1=Cc2cc(OC)c(OC)cc2C(C(C(C)=O)C(=O)OCC)O1 (stereo unspecified),-42.2% [at 11.4 µM]
2,COc1ccc(-c2cnnc(CCCn3ccnc3-c3ccccc3)n2)cc1,-71.9% [at 11.4 µM]
3,C[C@@H]1CC[C@H]2C(=O)N3[C@@H](CC[C@@H](C)[C@@H]3c3ccc(Br)cc3)C(=O)N2[C@@H]1c1ccc(Br)cc1,-42.7% [at 11.4 µM]

# Test system: not listed separately
# Experiment: qHTS for Inhibitors of Plasmodium falciparum (DD2) proliferation (AID 504314); also: potency is read from the fitted curve at half-maximal effect;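 as to activity, negative = inhibition: parasite DNA measured by SYBR Green fluorescence after red cell lysis; plate controls were DMSO vehicle for no effect and artemisinin wells for full effect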
# Conditions: P. falciparum Dd2 in erythrocytes, SYBR Green growth, 72 h; series mostly up to 6.11 µM; activity, negative = inhibition: at the top concentration
# Procedure, shortened: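 Erythrocytes infected with P. falciparum Dd2 (0.3% parasitemia, 2.5% hematocrit) exposed to compound 72 h at 37C, 5% CO2. Parasite DNA quantified by SYBR Green fluorescence after saponin/Triton lysis overnight; normalized to 0.29 uM artemisinin and DMSO.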
SMILES,"activity, negative = inhibition",Potency
COC(=O)CC=C[C@@H](C)[C@H](NC(=O)OCC(Cl)(Cl)Cl)c1cccc(OC)c1,-6%,
COC(=O)C1=C(C(=O)OC)[C@@H]2N(C)c3ccccc3[C@@]23CCC(=O)N(Cc2ccc(OC)cc2)C3=N1,-13.7%,
C=CCN1C(=O)[C@@]2(CC(C)=C[C@@H](COc3ccccc3)O2)c2ccccc21,-11.9%,
COC(=O)C1=C(C(=O)OC)[C@@H]2N(CC=C(C)C)c3ccccc3[C@@]23CCC(=O)N(CCc2ccccn2)C3=N1,-13.7%,
CCCCCCC1=Cc2cc(OC)c(OC)cc2C(C(C(C)=O)C(=O)OCC)O1 (stereo unspecified),-10.8%,
COC(=O)CCCC1=CC2=CC(=O)C(C)(OC(=O)c3cccs3)C(=O)C2=CN1c1ccc(OC)cc1 (stereo unspecified),1.04% [at 1.12 µM],
CCN1C(=NCc2ccc(OC)cc2)NC(c2cccc(F)c2)C(C(=O)OC)=C1C (stereo unspecified),-12.6%,
CC(C)CON=C1C[C@@H](O)[C@@H](O)[C@@H]2[C@H]3C(=O)N(Cc4ccc5c(c4)OCO5)C(=O)[C@@H]3CC[C@@H]12,-11.1%,
C=CCN1C(=O)[C@@]2(CC(C)=CC[C@@H](C)O2)c2c(Br)cccc21,-9.27%,
COC(=O)NC(c1ccc2c(c1)OCO2)C(C(=O)OC)C(=O)OC (stereo unspecified),-6.53%,
COC(=O)N[C@H](C(C(=O)OC)=C(C)NCc1ccccc1)c1ccco1,1.16%,
C=C(C)C(=O)C=Cc1ccc(Br)cc1,0.07%,
CCN1C(=NCCCOC(C)C)N[C@H](c2ccccc2)[C@H](C(=O)OC)[C@H]1C,-2.65%,
COC(=O)[C@@H]1C=C[C@H](C)[C@H](CCOc2ccccc2)O1,-6.09%,
C[C@@H]1CC[C@H]2C(=O)O[C@@H](Cc3ccccc3)CN2[C@@H]1c1ccc(Br)cc1,-2.39%,
COC(=O)[C@H]1[C@@H](c2ccccc2)NC(=O)N(CCc2cc(OC)c(OC)c(OC)c2)[C@@H]1C,-9.3%,
CC#CCC1(C(=O)OC)C(=O)NC[C@H]1c1ccccc1 (stereo partly specified),-10.2%,

SMILES,"activity, negative = inhibition",Potency
CC(C)=CCC12CC3[C@@H](O)C(C(=O)c4ccccc4)(C1=O)C(=O)C(CC=C(C)C)(C2=O)C3(C)C (stereo partly specified),-11.9%,
COc1ccc(COC(=O)NN=C2C[C@@H](O)[C@@H](O)[C@@H]3[C@H]4C(=O)N(Cc5ccc6c(c5)OCO6)C(=O)[C@@H]4CC[C@H]23)cc1,-8.26%,
COc1ccc(-c2cnnc(CCCn3ccnc3-c3ccccc3)n2)cc1,-11.4%,
C=C(Nc1ccc(OC)cc1)C(=O)OC,-7.22%,
CC1(OC(=O)CCc2ccccc2)C(=O)C=C2C=C(c3ccc(C#N)cc3)N(CC3CC3)C=C2C1=O (stereo unspecified),-3.92% [at 1.12 µM],
CCCCCCCc1cc2c(cn1)C(=O)C(C)(OC(C)=O)C(O)=C2Cl (stereo unspecified),,1890 nM (active)
CC(C)CON=C1C[C@@H](O)[C@@H](O)[C@@H]2[C@H]3C(=O)N(C[C@@H]4CCCO4)C(=O)[C@@H]3CC[C@H]12,1.41%,
COc1ccc(COC(=O)NN=C2C[C@@H](O)[C@@H](O)[C@@H]3[C@H]4C(=O)N(C5CCCCC5)C(=O)[C@@H]4CC[C@H]23)cc1,-9.29%,
COc1ccc2c(c1)[C@@H](NC(=O)C(F)(F)F)[C@@H]1CCCC[C@]21c1ccccc1,-12.4%,
C=CCOC(=O)N[C@H](c1ccco1)C(C(C)=O)C(C)=O,-1.4%,
COc1ccc(O[C@H]2C=C[C@@H](c3ccccc3)O[C@H]2CON=C[C@@H](C)[C@H](OCc2ccccc2)C(C)C)cc1,-10.5%,
C[C@@H]1CC[C@H]2C(=O)N(Cc3ccc(Cl)cc3)C[C@@H](O)CN2[C@@H]1c1cccc(Br)c1,-11.4%,
COC(=O)C1=C(C(=O)OC)[C@@H]2N(C)c3ccc(OC)cc3[C@@]23C[C@@H](C(=O)OC)N(C(=O)c2cccs2)C3=N1,,inactive
CC1=C[C@@H](C)O[C@@]2(C1)C(=O)Nc1cccc(Br)c12,-13.8%,
COC(=O)CC1c2ccccc2C(Cc2ccc3c(c2)OCO3)=C(C)N1C(=O)OC (stereo unspecified),,inactive
C[C@@H]1CC[C@H]2C(=O)N3[C@@H](CC[C@@H](C)[C@@H]3c3ccc(Br)cc3)C(=O)N2[C@@H]1c1ccc(Br)cc1,-8.54%,
